# According to PMC4336329 (PLoS ONE, 2015):
# The campaign covered roughly 310,000 compounds. About 2,200 (0.71%) showed an effect of 50% or more. The effect is printed as a negative number. What follows is part of a selection rich in strong results, with near analogues and random picks from the rest.
# Biological target: human ether-à-go-go-related gene (hERG) potassium channel (human, UniProt Q12809)
# Experiment: primary screen, population patch clamp on CHO cells stably expressing hERG; higher = less effect of the substance
# Sequence of human ether-à-go-go-related gene (hERG) potassium channel (Q12809 whole entry, looked up): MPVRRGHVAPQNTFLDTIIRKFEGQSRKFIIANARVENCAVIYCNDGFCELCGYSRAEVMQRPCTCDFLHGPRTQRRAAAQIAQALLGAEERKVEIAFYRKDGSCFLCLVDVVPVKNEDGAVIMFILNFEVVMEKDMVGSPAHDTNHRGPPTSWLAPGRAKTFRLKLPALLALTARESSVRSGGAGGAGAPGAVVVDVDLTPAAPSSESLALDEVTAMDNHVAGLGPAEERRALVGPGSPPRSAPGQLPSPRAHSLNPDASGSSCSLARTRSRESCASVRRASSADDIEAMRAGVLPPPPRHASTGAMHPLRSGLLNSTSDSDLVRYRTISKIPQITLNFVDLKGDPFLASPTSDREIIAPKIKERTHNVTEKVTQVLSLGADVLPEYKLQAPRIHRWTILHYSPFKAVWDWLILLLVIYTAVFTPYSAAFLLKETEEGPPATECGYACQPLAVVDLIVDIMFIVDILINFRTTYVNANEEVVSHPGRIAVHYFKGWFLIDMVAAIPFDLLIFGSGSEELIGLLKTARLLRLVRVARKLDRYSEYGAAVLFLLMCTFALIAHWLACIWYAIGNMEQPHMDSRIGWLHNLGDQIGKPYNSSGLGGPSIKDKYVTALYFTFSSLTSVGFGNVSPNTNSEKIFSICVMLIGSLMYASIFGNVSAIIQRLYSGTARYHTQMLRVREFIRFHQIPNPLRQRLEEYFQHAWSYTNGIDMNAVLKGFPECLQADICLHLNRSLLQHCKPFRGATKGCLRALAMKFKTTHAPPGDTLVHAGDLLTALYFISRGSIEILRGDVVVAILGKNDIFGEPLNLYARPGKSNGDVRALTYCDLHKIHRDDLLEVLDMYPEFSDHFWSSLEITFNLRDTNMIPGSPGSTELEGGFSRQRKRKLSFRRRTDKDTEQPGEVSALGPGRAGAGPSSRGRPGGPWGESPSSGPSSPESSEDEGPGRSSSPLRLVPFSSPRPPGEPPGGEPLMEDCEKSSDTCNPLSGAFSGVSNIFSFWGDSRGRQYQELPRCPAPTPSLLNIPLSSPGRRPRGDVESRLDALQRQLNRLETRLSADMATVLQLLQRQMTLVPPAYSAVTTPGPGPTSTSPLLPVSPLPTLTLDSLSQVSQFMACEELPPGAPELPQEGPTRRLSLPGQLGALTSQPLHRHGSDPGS
row,Compound,"hERG current change (%, negative = inhibition) at 1uM [%]"
1,O=C(Nc1cccc(Cl)c1N1CCCC1)c1ccc([N+](=O)[O-])o1,9.79
2,Cc1oc(-c2ccccc2F)nc1CN1CCC(C(=O)NCc2ccco2)CC1,-9.53
3,COc1ccccc1N1CCN(C(=O)CSc2nc3ccccc3nc2N2CCCCC2)CC1,16.5
4,O=C(O)c1nn(-c2cccc(C(F)(F)F)c2)ccc1=O,15.1
5,COc1ccc(NC(=O)CN2CCN(CC(=O)Nc3ccccc3Cl)CC2)cc1,-79.3
6,COc1ccc(OCCN2CCN(C(=O)c3ccc(OC(F)F)c(OC)c3)CC2)cc1,-62.6
7,O=C1CC2(CCN(C(=O)COc3ccccc3)CC2)Oc2ccccc21,-21.4
8,Cc1ccc(OCCCC(=O)Nc2ccc(S(N)(=O)=O)cc2)cc1,9.66
9,COc1ccc(NS(=O)(=O)NC(=O)c2c[nH]c3ccccc23)cc1,9.58
10,Cc1nn2c(NCCOCCO)c3c(nc2c1-c1ccccc1)CCC3,-9.29
11,CCOc1ccc(C(=O)N2CCN(C(=O)c3ccco3)CC2)cc1OCC,10.8
12,COc1ccc(C(=O)ON=C2CCN(c3ccc([N+](=O)[O-])cc3)CC2)cc1,-57.7
13,Cc1ccccc1CN1CCN(CC(=O)NC(C)c2ccccc2)CC1 (centres unmarked),3.82
14,Cc1ccc(C(=O)COC(=O)c2ccc3c(c2)C(=O)N(c2cccc4ncccc24)C3=O)cc1C,4.09
15,Cc1cccn2c(=O)c3cc(C(=O)NC4CCCCC4)c(=N)n(Cc4ccccc4)c3nc12,-40.2
16,CN(C)CCCN(C(=O)c1ccc(C(=O)c2ccccc2)cc1)c1nc2c(F)cccc2s1,-1.61
17,Cc1ccc(S(=O)(=O)N2CCCC2CNC(=O)C(=O)NCCN2CCOCC2)cc1 (centres unmarked),16.8
18,O=C(c1ccco1)N1CCN(C(=O)c2ccc(-c3cccc(C(F)(F)F)c3)o2)CC1,-63.5
19,CS(=O)(=O)N(CC(=O)N1CCN(Cc2ccccc2)CC1)c1cccc([N+](=O)[O-])c1,-73.1
20,Cc1nc(N2CCN(C(=O)CCC(=O)O)CC2)c2c(C)c(C)sc2n1,-4.32
21,CC(NC(=O)Cc1ccccc1)c1cc2c(cc1Br)OCCCO2 (centres unmarked),6.49

row,Compound,"hERG current change (%, negative = inhibition) at 1uM [%]"
1,O=C(Oc1ccc2ccc(=O)oc2c1)c1ccco1,-53.7
2,COc1ccc(CCNC(=O)Cn2c([N+](=O)[O-])cnc2C)cc1OC,8.24
3,O=C(CN1CCN(C(=O)c2ccccc2)CC1)Nc1ccccc1,3.18
4,CC(=O)c1ccc(-c2ccc(C(=O)NC3CC(C)(C)NC(C)(C)C3)o2)cc1,-71.1
5,O=C(c1ccc(Cl)s1)N1CCCC(N2CCN(c3ccc(F)cc3)CC2)C1 (centres unmarked),-63.2
6,O=C(CCNS(=O)(=O)c1ccccc1F)N1CCN(Cc2ccccc2)CC1,8.79
7,O=C(CSc1nnc(-c2cccnc2)n1-c1ccc(F)cc1)NCc1ccc2c(c1)OCO2,-54.5
8,COCCCNC(=O)c1cc2c(=O)n(C)c3ccccc3c2n1C,-8.02
9,CCOc1ccc(CN2CCN(CCCn3cccn3)CC2CCO)cc1 (centres unmarked),-83
10,O=C(CCCC(=O)NCC1CCCO1)NCC1CCCO1 (centres unmarked),3.68
11,COc1ccc(NC(=O)NCCCN2CCc3ccccc3C2)cc1,-69.5
12,CCOC(=O)C1CCN(C(=O)C2CCN(c3nc4ccc(OC)cc4s3)CC2)CC1,-53.4
13,Cc1ccc(NC(=S)NC(=O)CC2CC(C)(C)OC2=O)cc1 (centres unmarked),8.78
14,CCN(Cc1ccccc1)C(=O)CN1C(=S)NC(C)(C)CC1C (centres unmarked),3.12
15,CCN(CC)CCNC(=O)c1cc(-c2ccco2)nc2ccccc12.Cl,-55
16,CCN1CCCC(OC(=O)Nc2ccccc2)C1 (centres unmarked),6.59
17,CCOC(=O)c1c(CN2CCN(C)CC2)n(C)c2cc(Br)c(OC)cc12,-12.4
18,O=[N+]([O-])c1ccc2c(c1)OCCOCCOCCOCCOCCOCCO2,-32.5
19,COc1ccc(CCNC(=O)c2ccc(CN3CCC(Cc4ccccc4)CC3)cc2)cc1OC,-3.19
20,Cc1ccc2c(c1)N(CC(=O)Nc1ccccc1F)C(=O)CO2,17.1
21,CCC(CC)NCCOC(=O)c1ccc([N+](=O)[O-])cc1,-3.41

row,Compound,"hERG current change (%, negative = inhibition) at 1uM [%]"
1,Cc1ccc(-n2c(SCC(=O)NC3CCCCC3)nc3c(c2=O)SCC3)cc1,9.81
2,O=C(ONC1=NCCCCC1)c1cccc([N+](=O)[O-])c1,11.8
3,O=C(Nc1ccnn1C1CCN(Cc2cccc(F)c2F)CC1)C1CCCC1,8
4,COc1ccc(F)cc1C(=O)C1CCCN(Cc2ccc(O)cc2)C1 (centres unmarked),-25.1
5,Cl.O=C(c1ccco1)N1CCN(CCOc2ccc(F)cc2)CC1,-0.809
6,COc1ccc(Cc2noc(CN3CCN(C4CCc5ccccc5C4)CC3)n2)cc1OC (centres unmarked),-32
7,COc1ccc(NS(=O)(=O)c2ccc(NS(C)(=O)=O)cc2)cc1,6.82
8,O=C(c1ccc2c(c1)OCO2)C1CCCN(Cc2ccccc2OC(F)F)C1 (centres unmarked),-16.9
9,COc1ccc(NC(=O)C(c2ccccc2)N(C)C(=O)c2ccc(=O)[nH]c2)cc1 (centres unmarked),16.6
10,c1ccc2c(c1)OCCOCCOCCOCCOc1ccccc1OCCOCCOCCO2,-11.5
11,COc1ccc(C(=O)C2CCCN(Cc3cn[nH]c3-c3ccc(F)cc3)C2)cc1OC (centres unmarked),-25.9
12,O=C(CSc1ccc2nnc(-c3cccnc3)n2n1)NCc1ccc2c(c1)OCO2,4.47
13,Cc1ccc(N2CC(O)Cn3c2nc2c3c(=O)n(C)c(=O)n2C)cc1 (centres unmarked),13.5
14,COc1cc(CNC23CC4CC(CC(C4)C2)C3)ccc1OCc1ccccc1.Cl,1.77
15,CC(=O)c1ccc2c(c1)OCCOCCOCCOCCOCCO2,-11.8
16,COc1ccc2c(c1)c(C(=O)O)c(C)n2CC(C)C,-2.31
17,CCc1ccc(N(CC(=O)Nc2ccccc2C(=O)N2CCOCC2)S(C)(=O)=O)cc1,8.28
18,COc1ccc(NC(=O)CN2CCN(CC#N)CC2)cc1,-44.9
19,CN(C)S(=O)(=O)N1CCN(c2ccnc3cc(Cl)ccc23)CC1,-65.6
20,Cn1c(=O)c(C(=O)CN2CCCCC2)c(N)n(Cc2ccccc2)c1=O,6.17
